This passage reports growth results from PubChem BioAssay (NCI).

Compounds without any hit were thinned out: in the full panel of roughly 83,000, 20% have a hit.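 Testing used 96-well plates and a 48-hour single-concentration exposure. Example: -40 means 40% of the starting cells died.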 Values without a mark were called inactive. Active and inactive are the calls of the source. Rule for the calls: active = growth percent below 10; inactive = the rest.

The test system of this assay is MDA-MB-468 breast. Description: NCI-60 one-dose screen, 48 h (100 = growth as untreated, 0 = no growth, -100 = all killed). As to conditions: 10 µM unless noted.
As to `O=C(NS(=O)(=O)c1ccc2ccccc2c1)n1cc(-c2ccncc2)c(-c2ccc(Cl)c(O)c2)n1`, the growth was 78.3%.
For the compound `COc1cc(-c2cc(-c3nc4cc(Cl)c(Cl)cc4[nH]3)[nH]n2)cc(OC)c1OC`, the growth is 51.7%.
With `COc1ccc(/C=C2\C=C(c3ccccc3)N(CCc3ccccc3)C2=O)cc1OC`, the growth is 44%.
As to `CC(C)N1CCN(c2ccncc2S(=O)(=O)N2CCN(C)CC2)CC1`, the growth is 94.3%.
For `CN(Cc1ccc(C(F)(F)F)cc1)CC(O)C(=O)Nc1ccc(Cl)cc1` (stereo not given), the growth was -30.5% (active).
On to `O=P(OCCCl)(OCCCl)C(O)c1ccccc1Cl` (stereo not given), for which the growth is 109%.
In the case of `O=C1/C(=C/c2ccc(Cl)cc2)CN(Cc2cn(CCNc3ccnc4cc(Cl)ccc34)nn2)C/C1=C\c1ccc(Cl)cc1`, the growth was -76.2% (active).
As to `CC1CN(c2oc(-c3ccccc3)nc2C#N)CC(C)O1` (stereo not given), the growth was 109%.
As for `CN(C)CCCOc1ccc(NC2=C(Cl)C(=O)C(Nc3ccc(OCCCN(C)C)cc3)=C(Cl)C2=O)cc1`, the growth is -57.2% (active).
With `O=C(Nc1ccc(Cl)cc1)c1cc(-c2ccc(F)cc2)c2sc(=O)[nH]c2n1`, the growth is -8.3% (active).
`Cc1cc(C)c(S(=O)(=O)N2CCN(c3cc4c(cc3F)c(=O)c(C(=O)O)cn4C3CC3)CC2)c(C)c1`: the growth was 65.1%.
For `O=C(Nc1ccc2[nH]ncc2c1)c1csc(Nc2ccccc2)n1`, the growth was 14.4%.
Under `COCCn1cc(-c2nc(-c3cc4cccnc4n3CCOC)cs2)c2cc(OC)ccc21` stands -18.4% (active).
Consider `CN(Cc1cnc2nc(N)nc(N)c2n1)c1ccc(C(=O)NC(CCC(=O)O)C(=O)O)cc1Br` (stereo not given), for which the growth is 42.4%.
For `COc1cccc2cc(N(C)c3nc(C)nc4ccsc34)ccc12`, the growth was 20.2%.
The value for `Nc1c(C(=O)Nc2cccc3cnccc23)sc2nc3c(cc12)C(=O)CCC3` was 47.9%; that for `C=CC(=O)N1CCN(c2cccc(Oc3nccc(Nc4nnc(-c5ccc(Br)cc5)s4)n3)c2)CC1` was 84.4%; that for `Cc1cccc(C)c1-c1cc(Cc2ccc(Cl)cc2)c(=O)[nH]n1` was 96.9%.
As for `CCC(C)NCc1ccccc1` (stereo not given), the growth is 100%.
For `COc1cc(C2NC(=O)c3ccccc3N2)ccc1OCCCCCOc1c(OC)cc(C2=NOC(c3cc(OC)c(OC)c(OC)c3)C2)cc1OC` (stereo not given), the growth was 9.53% (active).
For `Fc1ccc(Cn2cc(CSc3nc4ccccc4o3)nn2)cc1`, the growth is 109%.
The value for `C=C1C[C@@]2(C)C(CC[C@]3(C)C2CC=C2C4CC(C)(C)C[C@@H](OC(=O)/C(C)=C\C)[C@]4(C(=O)O)CC[C@]23C)C(C)(C)C1=O` (stereo not given in full) was -23.9% (active); that for `Cc1cc(C)c(/C=C2\C(=O)Nc3ccc(NC(=O)CCCCCCC(=O)NO)cc32)[nH]1` was 13%; that for `CCOC(=O)c1sc(N)c(C(=O)OCC)c1C` was 59.4%.
In the case of `CCOC(=O)c1cc2c(=O)oc3ccccc3c2oc1=O`, the growth was 88.2%.
Under `COc1ccc(C2CC(c3cccc(Nc4ccncc4)c3)=NN2c2cc(Cl)cc(Cl)c2)cc1` (stereo not given) stands 43.3%; under `CC(c1ccccc1)C(C(=O)c1ccccc1)c1ccccc1` (stereo not given), 81.5%; under `CNc1ncc2cc(-c3ccc(-c4ncccc4F)cc3Cl)c(=O)n(CC3OCC(N)CO3)c2n1` (stereo not given), 34.5%.
Under `COCC(=O)Oc1cc(-c2ccc(C)cc2C)c(OC(=O)COC)c(-c2ccc(C)cc2C)c1` stands -0.64% (active); under `CC(C)CCN(CCC(C)C)CC(=O)Nc1ccc(S(=O)(=O)c2ccc(NC(=O)CN(CCC(C)C)CCC(C)C)cc2)cc1`, 46.5%; under `Cc1cc2nc(-c3ccccc3)c(-c3ccccc3)nc2cc1C`, 106%.
`COC(=O)c1nc(-c2ccccc2)oc1S(=O)(=O)N1CCC(C(N)=O)CC1`: the growth is -14.6% (active).
For the compound `COC(=O)C(Br)(C(=O)OC)C(Br)C(Br)C(Br)c1ccccc1` (stereo not given), the growth was 7.49% (active).
The value for `CC(C)N1CCN(c2ccc(OC[C@H]3CO[C@](Cn4cncn4)(c4ccc(Cl)cc4Cl)O3)cc2)CC1` was 78.9%.
On to `N/C(=N\c1nc2ccccc2s1)NC(=O)Nc1cccc2ccccc12`, for which the growth is 3.96% (active).
As to `O=C1/C(=C/c2ccc(F)cc2)C=C(c2ccccc2)N1CCc1ccccc1`, the growth is 72.9%.
Take `Cn1ccnc1C(=O)/C=C/c1ccc(CNC(=O)c2ccc(F)cc2)cc1`: the growth is -29.1% (active).
In the case of `Cc1ccc(C)c(S(=O)(=O)NC2c3ccccc3Oc3ccccc32)c1`, the growth was 85%.
With `O=c1ccc2ccc(OCCN3CCCCC3)cc2o1`, the growth was 105%.
For `CCOC(=O)Cn1c(-c2nonc2NC(=O)c2ccccc2F)nc2ccccc21`, the growth was 76%.
